The OligoGym collection

molecular target: SMC5; assay: pooled miR-30 sensor sort-seq; sequence = guide strand; conditions: shRNA
Further: reference of the scale not given here.

Sequence	sensor-assay potency score (higher = more potent)
TTCATTGTCTTTGTGCTCCAGA	0.694
TTATCTTTCATATTGATCGTGA	0.464
TTCTGCAATAATCTCTGTCTAT	-1.01

molecular target: SMCP; assay: as above; conditions: shRNA

Sequence	sensor-assay potency score (higher = more potent)
TTTGGTGGGCAGCATTGACTGC	-0.712
TTTTGACTGGCAGCACTGGTTC	-0.818
TTGTGTTTTGGTGGGCAGCATT	-1.54
TTTGCTGGGCAGCATTTACTGT	-0.976
TTGGTCTCCAAACCACAGCACC	-1.3
TTGATTGCCTTTTGACTGGCAG	0.000564
TTTGCGGTGAGTTGGGCTCAGA	-1.18
TCTAAACACAGGTCTAGCCTGA	0.141
TTGGTGGGCAGCATTGACTGCC	-0.359
TTGTCCTGAGTTTGCGGTGAGT	-1.27
TGACTGGCAGCACTGGTTCTGC	-1.04
TAAGGGGTGAGACTTCAGGCTT	-0.603

molecular target: SMCR7L; assay: as above; conditions: shRNA

Sequence	sensor-assay potency score (higher = more potent)
TTCTCCTGCAGGGACATGCGGA	-1.36
TTCTACTCCAGGAACCGTGGTC	0.223
TTAAACATTCCTCCCCACCTTC	-0.361
TAGCCAAGTGTATCTAACGGAG	-1.24
TGACTTCTTCAAGTCTACCTGG	-0.253
TATGTCCACAGCAGCTTGCTTG	-1.35
TTGCTCTAAGGCCACATCCTAG	-1.5
TACATTGCAATAAATACTGCAA	0.27
TAAGTAGCTGATAAGTCCCCTC	-0.665
TTGTCTGTCTGACCCCTGCAGC	-0.951
AAACATGCTATCACAGCTCTTC	0.268
TTGCATTCAGCTTATCCTGTGT	0.0334

molecular target: SMYD2; assay: as above; conditions: shRNA

Sequence	sensor-assay potency score (higher = more potent)
TAGGTCACAATGACATTGGGGC	0.446
TTACTGTCCTCAAACACAGAGC	-0.927
TTGACCGTGAGCACGTAGGCAT	-0.166
TTAACCGGTCATTTCTATCTTC	0.511
TAACATATGAAACCATGCCATT	-1.62
TTAAGGTTTCTGAACTAAGTGT	-0.419
TTTTCTGTCCATATTGCAGGGC	-0.2
TACAGGAGATCAATATAGCTGG	-0.203
TTTGCCGTGAGCTACTTCCATG	-1.61
TAGTCTTACAGTCTCCGAGGGA	-0.703
TACAGCTCTGACTTCTGCCAGG	-0.948
TTATCCTTGTCCTTGGTGGTAC	-0.716
